Measured values as given in PubChem BioAssay AID1851 (National Center for Advancing Translational Sciences (NCATS), 2009).
The whole screen tested about 16,000 compounds, of which about 2,600 (16%) were called active. About 20% were inconclusive and are not listed. A selection follows. Values without a mark were called inactive. Calls come from the whole dose curve; as a rule, active = well fitted curve in the direction sought with a large enough effect; inconclusive = small, poorly fitted or top-dose-only effect, or effect the other way; inactive = no such curve, though single readings can be large or run the other way.

Target: Cytochrome P450 2D6 (Homo sapiens) (UniProt P10635)
Test: Cytochrome panel assay with activity outcomes
Settings: recombinant CYP, pro-luciferin dealkylation, luminescence, p450-cyp2d6; series mostly up to 57.1 µM; activity, negative = inhibition: at the top concentration
% is set by controls: 0 for no effect and ±100 for the full control effect.

Chain of Cytochrome P450 2D6 (Homo sapiens) (P10635 whole entry, looked up): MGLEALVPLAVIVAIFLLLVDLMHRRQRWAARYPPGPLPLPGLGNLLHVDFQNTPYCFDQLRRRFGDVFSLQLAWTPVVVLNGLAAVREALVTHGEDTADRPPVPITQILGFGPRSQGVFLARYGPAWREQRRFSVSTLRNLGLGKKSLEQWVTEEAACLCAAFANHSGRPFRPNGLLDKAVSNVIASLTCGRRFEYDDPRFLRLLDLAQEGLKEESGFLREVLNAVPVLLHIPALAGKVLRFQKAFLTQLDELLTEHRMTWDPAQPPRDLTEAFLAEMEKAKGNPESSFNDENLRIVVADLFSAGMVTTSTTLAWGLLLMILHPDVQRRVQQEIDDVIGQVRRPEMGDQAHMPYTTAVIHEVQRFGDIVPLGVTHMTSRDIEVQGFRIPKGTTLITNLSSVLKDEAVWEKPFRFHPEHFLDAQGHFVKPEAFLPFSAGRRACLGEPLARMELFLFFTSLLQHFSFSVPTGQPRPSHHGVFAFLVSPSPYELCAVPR

Structure (SMILES) | activity, negative = inhibition | AC50
Cc1ccccc1OCC(O)Cn1c2ccccc2c2ccccc21 (stereo unspecified) |  | 0.891 µM (active)
CCCC(=O)n1nc(-c2cccnc2)nc1N | 10.8% | 
Cc1nn(-c2ccccc2)c2c1C(c1ccc(O)c(O)c1)N1C(=N2)C(Nc2ccccc2)=Nc2ccccc21 (stereo unspecified) | -1.07% | 
CCC/C=C(\CCC)C(NC(=O)c1ccc(C(F)(F)F)cc1)c1ccccc1 (stereo unspecified) |  | 7.94 µM (active)
O=C(O/N=C\c1ccc(N2CCCCC2)c([N+](=O)[O-])c1)c1c(F)cccc1F | 7.86% | 
CCc1ccc(C(=O)CN(C#N)c2nc(C)cc(C)n2)cc1 |  | 6.31 µM (active)
O=C(/C=C/c1cccc(Cl)c1)Nc1ccncc1 |  | 7.94 µM (active)
C1CCc2nnnn2CC1 | -1.71% | 
COC(=O)CSc1ncc(OC)c(OC)n1 | -7.49% | 
Cc1nc2ccccc2n1CC(=O)N/N=C\c1ccccn1 | -12.2% | 
CCOc1ccc(C(=O)CCC(=O)O)cc1 | 23.3% | 
CCOc1ccc(-n2c(SCC(=O)Nc3ccc(OC)cc3OC)nc3c(c2=O)SCC3)cc1 |  | 2.24 µM (active)
C/C(=N/O)[C@@H]1C[C@H](CC(=O)O)C1(C)C | -1.22% [at 11.4 µM] | 
Cc1ccc2cc(C)c3nnc(SCC(=O)NCc4ccco4)n3c2c1 | -6.47% | 
NC1=C(O)C(=O)[C@H](c2c[nH]c3ccc(OCc4ccccc4)cc23)O1 | -2.34% [at 11.4 µM] | 
NCCS(=O)O | 7.44% | 
CC(C)(C)C(=O)NC(=C(Cl)Cl)P(=O)(O)O | -4% | 
CN(C)CCCN1c2ccc3ccccc3c2Sc2cccc(Cl)c21 |  | 0.501 µM (active)
COc1ccc(O[C@H]2C=C[C@@H](c3ccccc3)O[C@@H]2CON=C(C)C)cc1 | -3.07% [at 11.4 µM] | 

Structure (SMILES) | activity, negative = inhibition | AC50
CSc1nsc(SCc2ccc(Cl)cc2)n1 | 1.58% | 
CC(C)(C)c1ccc(COC(=O)CNC(=O)CNC(=O)Cc2ccccc2)cc1 | -17.8% | 
CC(=O)Nc1ccc(S(=O)(=O)NCC2CCC(C(=O)N3CCN(c4ccccn4)CC3)CC2)cc1 (stereo unspecified) | -15.8% | 
Cc1cc(C(=O)OCC(=O)NCCCN2CCCC2=O)c2ccccc2n1 | 3.93% | 
CS(=O)(=O)Nc1cccc(-c2nc(N3CCOCC3)c3ccccc3n2)c1 | -11.6% | 
CCOc1ccccc1NC(=O)CN1CCC(NC(=O)c2ccccc2)CC1 |  | 15.8 µM (active)
O=C(O)c1cccc(CN2CCCCC2)c1 |  | 1 µM (active)
CCOCCCNC(=O)CCS(=O)(=O)Cc1ccc(C)cc1 | -3.09% | 
O=c1c2ccccc2c(-c2ccc(Br)cc2)nn1Cc1ccccc1 | -19.5% | 
Cc1ccc(C(=O)N/N=C/c2sc(=O)n(Cc3cccc(C(=O)O)c3)c2Cl)cc1 | 12.6% | 
O=C(c1ccc(CN2CCc3ccccc3C2)cc1)N1CCc2ccccc2C1 |  | 2 µM (active)
Cc1nc(SCC(=O)c2ccc(Cl)s2)c2oc3ccccc3c2n1 | 15.2% | 
CCOC(=O)N/N=C1/C[C@@H](O)[C@@H](O)[C@@H]2[C@@H]3C(=O)N([C@@H](C)c4ccccc4)C(=O)[C@H]3CC[C@H]12 | 18.4% [at 11.4 µM] | 
CCCC/C=C/C(NC(=O)c1ccccc1)c1ccccc1 (stereo unspecified) | -12.9% | 
COC(=O)C(Cc1c[nH]c2ccccc12)NC(=O)C(C)C (stereo unspecified) | -4.41% | 
Cc1ccccc1/C=C1\OC(=O)c2ccccc21 | -3.09% | 
Cc1nn(Cc2ccc(Cl)cc2)c(C)c1NC(=O)CSc1nc2c(c(C(F)(F)F)n1)CCc1ccccc1-2 | -21.3% | 
Cn1ncc(C#N)c1/N=C/N1CCCCCC1 | 3.27% | 
COc1ccc(Nc2ncc3nc(-c4cccs4)c(=O)n(Cc4cccc(OC)c4)c3n2)cc1 | 4.4% | 

Structure (SMILES) | activity, negative = inhibition | AC50
Cc1nnsc1SC(C)C(=O)O (stereo unspecified) | -11% | 
CC(C)CCN1CC(C(=O)N2CCN(c3ccc(F)cc3)CC2)CC1=O (stereo unspecified) | -1.61% | 
COc1ccccc1CN1CCCC2(CCN(C(=O)c3cnccn3)CC2)C1 |  | 3.98 µM (active)
Cc1ccc(OCC(=O)N/N=C\c2c(C)n(C)c3ccccc23)c([N+](=O)[O-])c1 | -14.9% | 
Cc1nc2cnc(N(C)C)nc2n(C)c1=O | -12.7% | 
Cc1noc(C)c1-c1nccc(Nc2ccc(F)cc2)n1 | 4.6% | 
CO[C@H]1COC(=O)CCC[C@@H](C)[C@H](OC)COC(=O)[C@H]2CCCN2C(=O)C/C=C\[C@@H]1C | 6.78% [at 11.4 µM] | 
O=C(O)[C@@H](O)[C@@H](O)[C@H](O)[C@H](O)CO | 0.284% [at 11.4 µM] | 
c1ccc2c(c1)-c1nc3ccccc3cc1[C@H]2N1CCOCC1 | -4.83% [at 11.4 µM] | 
CC(C)=CCC/C(C)=C/CO/N=C1/C[C@@H](O)[C@@H](O)[C@@H]2[C@@H]3C(=O)N(Cc4ccccc4)C(=O)[C@H]3CC[C@H]12 | -8.8% [at 11.4 µM] | 
CC(Cc1ccccc1)N/C=C1\CC(=O)NC1=O (stereo unspecified) | 8.16% | 
CC(=O)NNc1cccc(Cl)n1 | -5.21% | 
CN1CCc2c(c3ccccc3n2C)C1 |  | 12.6 µM (active)
O=C(O)[C@@H]1[C@H](C(=O)O)[C@H]2C(=O)C=C[C@H]1N2Cc1ccccc1 | 3.08% [at 11.4 µM] | 
OC[C@@H](O)COc1cccc2ccccc12 | 8.76% | 
COC(=O)c1c(C)nc2ccccc2c1C(=O)O | 8.63% | 
CO[C@@H]1COC(=O)[C@@H](CCSC)NC(=O)C/C=C\[C@@H](C)COC(=O)[C@H](C)NC(=O)C/C=C\[C@H]1C | 6.23% [at 11.4 µM] | 
O=C(O)c1ccccc1-c1ccccc1C(=O)Nc1ccccc1 | 20% | 
